Measured values: PubChem BioAssay AID1159580 (chemical genetic matrix, 2015)
About 2,000 (36%) of roughly 5,500 compounds were called active. Inconclusive results (about 18%) are left out. No stated cut-off is given here; in the data, active means normalized growth mostly below about 0.91 (no sharp cut-off); inconclusive means no clear call, values can overlap the other calls; inactive means mostly above about 0.92. This is one part of the list.

Test: chemical genetic growth profiling, strain panel (AID 1159580);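 further: tested at 20 µM; growth read once vehicle control cultures reached saturation at 30 °C; 1 = growth at the plate median or of vehicle wells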
Settings: growth OD
[1] = S. cerevisiae deletion strains, locus YBR021W, strain FUR4, stronger effect = lower value
[2] = S. cerevisiae deletion strains, locus YBR229C, strain ROT2, stronger effect = lower value
[3] = S. cerevisiae deletion strains, locus YCL029C, strain bik1, stronger effect = lower value
[4] = S. cerevisiae deletion strains, locus YDL035C, strain GPR1, stronger effect = lower value
[5] = S. cerevisiae deletion strains, locus YDL074C, strain BRE1, stronger effect = lower value
[6] = S. cerevisiae deletion strains, locus YDL101C, strain DUN1, stronger effect = lower value
[7] = S. cerevisiae deletion strains, locus YDL185W, strain tfp1, stronger effect = lower value
[8] = S. cerevisiae deletion strains, locus YDL192W, strain arf1, stronger effect = lower value
[9] = S. cerevisiae deletion strains, locus YDR101C, strain arx1, stronger effect = lower value
[10] = S. cerevisiae deletion strains, locus YDR162C, strain NBP2, stronger effect = lower value
[11] = S. cerevisiae deletion strains, locus YDR318W, strain mcm21, stronger effect = lower value
[12] = S. cerevisiae deletion strains, locus YDR388W, stronger effect = lower value
[13] = S. cerevisiae deletion strains, locus YDR502C, strain sam2, stronger effect = lower value
[14] = S. cerevisiae deletion strains, locus YER110C, stronger effect = lower value
[15] = S. cerevisiae deletion strains, locus YER155C, strain BEM2, stronger effect = lower value
[16] = S. cerevisiae deletion strains, locus YER167W, strain BCK2, stronger effect = lower value
[17] = S. cerevisiae deletion strains, locus YGL078C, strain dbp3, stronger effect = lower value
[18] = S. cerevisiae deletion strains, locus YGL086W, strain mad1, stronger effect = lower value
[19] = S. cerevisiae deletion strains, locus YGL248W, strain PDE1, stronger effect = lower value
[20] = S. cerevisiae deletion strains, locus YGR135W, strain pre9, stronger effect = lower value
[21] = S. cerevisiae deletion strains, locus YGR252W, strain gcn5, stronger effect = lower value
[22] = S. cerevisiae deletion strains, locus YHR030C, strain SLT2, stronger effect = lower value
[23] = S. cerevisiae deletion strains, locus YHR079C, strain IRE1 (second series), stronger effect = lower value
[24] = S. cerevisiae deletion strains, locus YHR094C, strain hxt1, stronger effect = lower value
[25] = S. cerevisiae deletion strains, locus YHR129C, strain ARP1, stronger effect = lower value
[26] = S. cerevisiae deletion strains, locus YHR200W, strain rpn10, stronger effect = lower value
[27] = S. cerevisiae deletion strains, locus YIL066C, strain RNR3, stronger effect = lower value
[28] = S. cerevisiae deletion strains, locus YIL073C, strain SPO22, stronger effect = lower value
[29] = S. cerevisiae deletion strains, locus YIL125W, strain kgd1, stronger effect = lower value
[30] = S. cerevisiae deletion strains, locus YIR030C, strain dcg1, stronger effect = lower value
[31] = S. cerevisiae deletion strains, locus YJL095W, strain BCK1, stronger effect = lower value
[32] = S. cerevisiae deletion strains, locus YJL134W, strain LCB3, stronger effect = lower value
[33] = S. cerevisiae deletion strains, locus YJL168C, strain set2, stronger effect = lower value
[34] = S. cerevisiae deletion strains, locus YJL187C, strain SWE1 (second series), stronger effect = lower value
[35] = S. cerevisiae deletion strains, locus YKL009W, strain mrt4, stronger effect = lower value
[36] = S. cerevisiae deletion strains, locus YKL068W, stronger effect = lower value
[37] = S. cerevisiae deletion strains, locus YKL085W, strain MDH1 (second series), stronger effect = lower value
[38] = S. cerevisiae deletion strains, locus YKL085W, strain MDH1, stronger effect = lower value
[39] = S. cerevisiae deletion strains, locus YKR001C, strain vps1, stronger effect = lower value
[40] = S. cerevisiae deletion strains, locus YLR039C, strain RIC1, stronger effect = lower value
[41] = S. cerevisiae deletion strains, locus YLR058C, strain SHM2, stronger effect = lower value
[42] = S. cerevisiae deletion strains, locus YLR102C, strain apc9, stronger effect = lower value
[43] = S. cerevisiae deletion strains, locus YLR268W, strain sec22, stronger effect = lower value
[44] = S. cerevisiae deletion strains, locus YLR330W, strain CHS5, stronger effect = lower value
[45] = S. cerevisiae deletion strains, locus YLR371W, strain rom2, stronger effect = lower value
[46] = S. cerevisiae deletion strains, locus YLR418C, strain cdc73, stronger effect = lower value
[47] = S. cerevisiae deletion strains, locus YML016C, strain PPZ1, stronger effect = lower value
[48] = S. cerevisiae deletion strains, locus YML032C, strain rad52, stronger effect = lower value
[49] = S. cerevisiae deletion strains, locus YML124C, strain tub3, stronger effect = lower value
[50] = S. cerevisiae deletion strains, locus YMR078C, strain ctf18, stronger effect = lower value
[51] = S. cerevisiae deletion strains, locus YMR223W, strain ubp8, stronger effect = lower value
[52] = S. cerevisiae deletion strains, locus YMR307W, strain GAS1, stronger effect = lower value
[53] = S. cerevisiae deletion strains, locus YNL067W, strain RPL9B, stronger effect = lower value
[54] = S. cerevisiae deletion strains, locus YNL153C, strain GIM3, stronger effect = lower value
[55] = S. cerevisiae deletion strains, locus YNL233W, strain BNI4, stronger effect = lower value
[56] = S. cerevisiae deletion strains, locus YNL250W, strain rad50, stronger effect = lower value
[57] = S. cerevisiae deletion strains, locus YNL271C, strain bni1, stronger effect = lower value
[58] = S. cerevisiae deletion strains, locus YNL298W, strain CLA4, stronger effect = lower value
[59] = S. cerevisiae deletion strains, locus YNL307C, strain MCK1, stronger effect = lower value
[60] = S. cerevisiae deletion strains, locus YNR052C, strain pop2, stronger effect = lower value
[61] = S. cerevisiae deletion strains, locus YOL012C, strain htz1
[62] = S. cerevisiae deletion strains, locus YOL147C, strain pex11, stronger effect = lower value
[63] = S. cerevisiae deletion strains, locus YOR061W, strain CKA2, stronger effect = lower value
[64] = S. cerevisiae deletion strains, locus YOR069W, strain VPS5, stronger effect = lower value
[65] = S. cerevisiae deletion strains, locus YOR136W, strain idh2, stronger effect = lower value
[66] = S. cerevisiae deletion strains, locus YOR144C, strain elg1, stronger effect = lower value
[67] = S. cerevisiae deletion strains, locus YOR184W, strain ser1, stronger effect = lower value
[68] = S. cerevisiae deletion strains, locus YOR316C, strain cot1, stronger effect = lower value
[69] = S. cerevisiae deletion strains, locus YPL241C, strain CIN2, stronger effect = lower value
[70] = S. cerevisiae deletion strains, locus YPR119W, strain clb2, stronger effect = lower value
[71] = S. cerevisiae deletion strains, locus YPR141C, strain kar3, stronger effect = lower value
[72] = S. cerevisiae deletion strains, locus YPR163C, strain tif3, stronger effect = lower value
[73] = S. cerevisiae deletion strains, locus YPR167C, strain met16, stronger effect = lower value
[74] = S. cerevisiae deletion strains, strain wtn01, stronger effect = lower value

Measured: normalized growth

CC(=O)O[C@H]1CC[C@]2(C)C3=CC(=O)[C@@]4(C)C(C[C@@H]5OC6(OCC(C)CC6Br)[C@@H](C)[C@@H]54)C3CC[C@H]2C1 (some centres undefined)
inactive: S. cerevisiae deletion strains, locus YAL013W, strain DEP1, stronger effect = lower value 1.01 | [1] 0.964 | [2] 0.99 | [3] 0.994 | [4] 1.01 | [5] 1.01 | [6] 0.989 | [7] 0.988 | [8] 0.995 | [9] 1.02 | [10] 1.01 | [11] 0.997 | [12] 0.994 | [13] 0.995 | [14] 0.986 | [15] 0.987 | [16] 0.996 | [17] 0.982 | [18] 1.01 | [19] 0.995 | [20] 0.973 | S. cerevisiae deletion strains, locus YGR229C, strain SMI1, stronger effect = lower value 1.03 | [21] 0.986 | [22] 0.992 | [23] 0.984 | [24] 0.973 | [25] 0.995 | [26] 0.984 | [27] 1 | [28] 1.01 | [29] 0.994 | [30] 0.996 | [31] 0.994 | [32] 0.993 | [33] 0.994 | [34] 0.981 | S. cerevisiae deletion strains, locus YJR043C, strain POL32, stronger effect = lower value 1.02 | S. cerevisiae deletion strains, locus YJR075W, strain HOC1, stronger effect = lower value 0.995 | [35] 1.01 | [36] 0.996 | [39] 0.989 | [40] 0.987 | [41] 0.995 | [42] 0.993 | S. cerevisiae deletion strains, locus YLR262C, strain YPT6, stronger effect = lower value 1.04 | [43] 0.995 | [44] 0.997 | [45] 0.99 | [46] 0.991 | [47] 0.982 | [48] 0.995 | [49] 0.988 | [50] 0.993 | [51] 0.993 | [52] 0.981 | [53] 0.98 | [54] 0.993 | [55] 1.01 | [56] 0.989 | [57] 0.993 | [58] 0.99 | [59] 0.993 | [60] 0.983 | [61] 0.79 | [62] 0.997 | [63] 0.992 | [64] 0.992 | [65] 0.991 | [66] 0.989 | [67] 1.01 | [68] 0.99 | [69] 0.999 | [70] 0.991 | [71] 0.99 | [72] 0.992 | [73] 0.992 | [74] 1.01
active: [37] 1.13 [resistant] | [38] 1.13 [resistant]

CC(=O)O[C@H]1CC[C@]2(C)C3C(=O)[C@@H](OC(C)=O)[C@@]4(C)C(C[C@@H]5O[C@]6(CCC(C)CO6)[C@@H](C)[C@@H]54)C3CC[C@H]2C1 (some centres undefined)
inactive: [1] 1.01 | [2] 0.997 | [3] 0.996 | [4] 1.03 | [5] 1.06 | [6] 0.986 | S. cerevisiae deletion strains, locus YDL134C, strain PPH21, stronger effect = lower value 0.998 | [7] 0.986 | [8] 1 | [9] 1.01 | [10] 1.02 | [11] 0.991 | [12] 0.99 | [13] 0.984 | S. cerevisiae deletion strains, locus YEL061C, strain CIN8, stronger effect = lower value 0.999 | [14] 0.983 | [15] 0.984 | [16] 0.993 | [17] 0.963 | [18] 0.986 | [19] 0.985 | [20] 0.978 | [21] 1.04 | [22] 0.992 | [23] 0.99 | [24] 0.987 | [25] 0.991 | [26] 0.982 | [27] 1.01 | [28] 1.01 | [29] 0.987 | [30] 0.988 | [31] 0.996 | [32] 0.993 | [33] 0.994 | [34] 0.988 | [35] 0.994 | [36] 0.997 | [37] 0.987 | [38] 0.987 | S. cerevisiae deletion strains, locus YKL190W, strain CNB1, stronger effect = lower value 0.998 | [39] 0.982 | [40] 1.05 | [41] 1 | [42] 0.985 | [43] 1.01 | [44] 0.996 | [45] 0.99 | [46] 0.977 | [47] 0.981 | [48] 1.01 | [49] 0.991 | [50] 0.992 | [51] 0.994 | [52] 1 | [53] 0.981 | [54] 0.988 | [55] 0.988 | [56] 0.968 | [57] 0.976 | [58] 0.991 | [59] 0.986 | S. cerevisiae deletion strains, locus YNL322C, strain KRE1, stronger effect = lower value 0.997 | [60] 0.974 | [61] 0.895 | [62] 0.986 | [63] 1 | [64] 0.996 | [65] 0.988 | [66] 0.992 | [67] 1.01 | [68] 0.987 | S. cerevisiae deletion strains, locus YPL055C, strain LGE1, stronger effect = lower value 1.02 | [69] 0.996 | [70] 0.98 | [71] 0.983 | [72] 0.991 | [73] 0.976 | [74] 1.01 | S. cerevisiae strains, strain wild type, stronger effect = lower value 1.01
